TGFb inhibitor: blocks TGF-b signaling | Potency, µM (series often up to 46.1 µM), for the others: top-dose activity, negative = inhibition, actives largely listed as inhibitors | AID 588855 | HepG2 CAGA-GFP TGF-b/SMAD3 reporter, GFP fluorescence, 18 h; TGF-beta stimulated, 500 pg/mL final | hit rate 1.2% among 410,000; note: % is set by controls: 0 for no effect and ±100 for the full control effect; nearly all actives have a fitted effect of over 65% in size
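Inhibition was scored as loss of TGF-beta-induced (500 pg/mL final, 18 hours, 37 degrees C) GFP in HEPG2 cells carrying a CAGA-GFP reporter, in DMEM with 1% FBS. Well GFP was summed per cell; Activity was normalised to unstimulated and stimulated DMSO wells, then concentration-response fitting.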
KB-V1 cytotox: kills drug-selected multidrug resistant KB-V1 cells; KB-V1 MDR cells viability, CellTiter-Glo, 72 h; Potency, µM (top dose mostly 46.1 µM), most hits filed as cytotoxic; hit rate 3.4% among 400,000; note: % is set by controls: 0 for no effect and ±100 for the full control effect; nearly all actives have a fitted effect of over 60% in size
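Cytotoxicity toward P-gp-expressing KB-V1 cells was determined as loss of CellTiter-Glo luminescence after 72 h at 37 degrees C. Compounds were tested in quantitative HTS format across a concentration range, with curves fitted to normalized data.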
HT1080-NT tox: kills 2HG-producing HT-1080-NT fibrosarcoma cells; HT-1080-NT fibrosarcoma viability, CellTiter-Glo ATP luminescence, 48 h; AID 686970; Potency, µM (titrated, usually from 46.1 µM), for inactives: at the highest dose activity, negative = less viability, most hits filed as cytotoxic; hit rate 1.6% among 360,000;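 note: NT is the 2HG producing partner of a matched IDH1 knockdown line; 0% = DMSO-treated cells and -100% = media-only wells without cells; nearly all actives have a fitted effect of over 55% in size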
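Compounds were tested in concentration-response format on HT-1080-NT cells for 48 hours at 37 degrees C. Cell viability came from CellTiter-Glo luminescence; curves were classified by r2, response magnitude and activity.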
HepG2 tox-1: counter-screen for TGF-b inhibitors: cytotoxicity in HepG2 cells | HepG2 CAGA-GFP viability, ATP luminescence, 18 h | Potency, µM (top dose mostly 46.1 µM), inactives show at the top dose activity change, negative = cytotoxicity, usual class: cytotoxic | AID 588856 | hit rate 0.76% among 410,000
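CellTiter-Glo luminescence gave cytotoxicity after 18 hours at 37 degrees C. The cells were HepG2 CAGA-GFP in 1% FBS DMEM, stimulated with 500 pg/mL TGF-beta after compound addition. %Activity was normalised to no-cell wells (complete cell-killing) and DMSO (no toxicity), and curves were fitted and classified.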
KB-3-1 tox: kills parental KB-3-1 adenocarcinoma cells. KB-3-1 viability, CellTiter-Glo ATP luminescence, 72 h. Potency, µM (highest dose often 46.1 µM), usual class: cytotoxic. hit rate 1.4% among 400,000. AID 1347075; note: % is set by controls: 0 for no effect and ±100 for the full control effect; nearly all actives have a fitted effect of over 60% in size
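72 h, 37 °C compound treatment of KB-3-1 parental cells; CellTiter-Glo added, 10 min, luminescence read. Data corrected against DMSO-only plates and normalized before curve fitting.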
HT1080 IDH1KD tx: kills HT-1080 cells with IDH1 knockdown. HT-1080 IDH1 knockdown viability, ATP luminescence, 48 h. Potency, µM (titrated, usually from 46.1 µM), inactives show at the highest dose activity, negative = toxicity, actives largely listed as cytotoxic. hit rate 2% among 360,000. AID 686971;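 note: 0% = DMSO wells and -100% = cell-free medium wells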
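% activity derives from luminescence (CellTiter-Glo), normalised to DMSO and no-cell wells. HT-1080-IDH1KD cells, 750/well, had 48 h compound exposure at 37 °C.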
TGFb confirm: confirmation of TGF-b signaling inhibitors in HepG2 reporter cells | shares compounds with TGFb inhibitor | HepG2 CAGA-GFP TGF-b reporter, GFP fluorescence, 18 h; cells stimulated with TGF-beta, 500 pg/mL | Potency, µM (highest dose often 46.1 µM), inactives show at the top dose activity, negative = inhibition, actives largely listed as inhibitors | hit rate 63% among 1,600 | AID 720534; note: % is set by controls: 0 for no effect and ±100 for the full control effect; nearly all actives have a fitted effect of over 65% in size
HepG2 tox-2: HepG2 cytotoxicity, TGF-b inhibitor counterscreen; HepG2 CAGA-GFP viability, ATP luminescence, 18 h; cells stimulated with TGF-beta, 500 pg/mL; hit rate 27% among 1,600; Potency, µM (highest dose often 46.1 µM), for the others: at the top dose activity, negative = cytotoxicity, most hits filed as inhibitors; shares compounds with TGFb inhibitor; note: % is set by controls: 0 for no effect and ±100 for the full control effect; nearly all actives have a fitted effect of over 70% in size
CCL64 TGFb inh: orthogonal confirmation of TGF-b inhibitors in CCL64 cells; shares compounds with TGFb inhibitor; CCL64 CAGA-GFP reporter, TGF-b stimulated, GFP fluorescence, 18 h; Potency, µM (highest dose often 46.1 µM), inactives show at the top dose activity, negative = inhibition, actives largely listed as inhibitors; hit rate 41% among 1,600; AID 720536; note: nearly all actives have a fitted effect of over 65% in size
COP TGFb inh: validation of TGF-b inhibitors in HepG2 COP promoter reporter | shares compounds with TGFb inhibitor | HepG2 COP-GFP TGF-b reporter, GFP fluorescence, 18 h; cells stimulated by added recombinant TGF-beta | Potency, µM (top dose mostly 46.1 µM), inactives show at the top dose activity, negative = inhibition, usual class: inhibitors | hit rate 3% among 1,600; note: nearly all actives have a fitted effect of over 70% in size
An asterisk follows results filed as active; i = inactive; ? = inconclusive; / = no result shown. An excerpt weighted towards active compounds, which were near 6.6% of everything screened. Calls come from the whole dose curve; as a rule, active = well fitted curve in the direction sought with a large enough effect; inconclusive = small, poorly fitted or top-dose-only effect, or another doubt; inactive = no such curve, though single readings can be large; an effect the other way counts as inactive or inconclusive. Potency is the fitted concentration of half-maximal effect.

SMILES	TGFb inhibitor	KB-V1 cytotox	HT1080-NT tox	HepG2 tox-1	KB-3-1 tox	HT1080 IDH1KD tx	TGFb confirm	HepG2 tox-2	CCL64 TGFb inh	COP TGFb inh
CCOC(=O)c1sc(NC(=O)CSc2n[nH]c(-c3ccccc3)n2)c(C#N)c1C	?	?	?	-23.6%	i	?	/	/	/	/
Nc1cc2[nH]c(=O)c3ccccc3c2cc1[N+](=O)[O-]	11.2µM*	?	-1.5%	-9.7%	?	-26.8%	?	?	?	70.8%
Cc1cc(OCCCC(=O)Nc2cccc(-n3cnnn3)c2)ccc1Cl	12.6µM*	?	-0.7%	-15.9%	i	1.1%	?	?	-2.9%	64.7%
CC(=O)NC1=NN(C(C)=O)C(C)(c2cccnc2)S1 (stereo not drawn)	-9.1%	i	-2.8%	3.2%	i	?	/	/	/	/
Cc1ccc(C)c(NS(=O)(=O)c2cc(C(=O)Nc3cccc(N(C)S(C)(=O)=O)c3)ccc2C)c1	-25.7%	?	?	-37.0%	?	?	/	/	/	/
O=C(Nc1ccc(F)cc1)c1nc(S(=O)(=O)Cc2ccccc2)ncc1Cl	5.01µM*	?	23.1µM*	7.08µM*	5.17µM*	14.6µM*	3.26µM*	14.6µM*	2.59µM*	?
CCc1ccccc1-n1c2c(cc(-c3nc(-c4ccc(Cl)cc4)cs3)c1=O)C(=O)CC(C)(C)C2	-0.3%	i	/	4.8%	i	/	/	/	/	/
CCC(C)NC(=O)CSc1nnc(-c2ccc(C(C)(C)C)cc2)n1C (stereo not drawn)	-0.4%	i	-7.9%	-56.7%	i	-8.1%	/	/	/	/
COc1ccc(CCNC(=O)c2ccc(-c3ccc([N+](=O)[O-])cc3Cl)o2)cc1OC	10µM*	i	-21.9%	-23.6%	i	-28.7%	20.6µM*	?	9.2µM*	32.1%
O=C(CSc1nnc(COc2cccc3cccnc23)o1)N1CCc2ccccc21	?	i	2.24µM*	-37.2%	i	1.26µM*	?	?	-28.1%	38.7%
O=C(NCc1nnc(SCc2ccc(F)cc2)n1-c1ccc(F)cc1)C12CC3CC(CC(C3)C1)C2	15.8µM*	?	?	-0.1%	23.1µM*	?	?	?	?	47.0%
Cc1ccc(CN(Cc2ccc(C)o2)C(=S)NCC(=O)O)cc1	0.6%	i	13.6%	17.8%	i	26.9%	/	/	/	/
Cc1ccc(-n2c(=O)c3sccc3n(CC(=O)NCc3ccco3)c2=O)cc1	-2.4%	i	17.1%	-14.4%	i	-4.1%	/	/	/	/
CC(=O)Oc1c(I)cc(I)cc1C(=O)Nc1ccc(Cl)cc1	5.01µM*	16.4µM*	20.6µM*	-35.8%	23.1µM*	20.6µM*	4.61µM*	8.2µM*	6.51µM*	45.1%
Cc1cc(C)c(-c2csc(NC(=O)C3=NN(c4ccccc4)C(=O)CC3)n2)c(C)c1	?	i	-10.5%	-18.5%	?	-17.4%	6.51µM*	-12.6%	-1.0%	-4.6%
COCCn1c(SCc2nc3scc(-c4ccc(Cl)cc4)c3c(=O)[nH]2)nnc1-c1cccc(C)c1	10µM*	5.17µM*	-28.3%	-25.3%	20.6µM*	-5.6%	13µM*	?	?	32.3%
Cn1cc([N+](=O)[O-])c(C(=O)Nc2ccc3nc(-c4ccccc4)[nH]c3c2)n1	7.94µM*	i	?	24.5%	i	?	6.51µM*	?	12.0%	23.4%
CCOC(=O)c1c(C)[nH]c(C(=O)OCC(=O)NCCc2ccc(OCC)c(OCC)c2)c1C	?	?	-12.4%	-3.0%	i	?	?	?	-6.9%	25.4%
CCCn1c2c(c(O)c(C(=O)Nc3nccs3)c1=O)CCCC2	0.0%	i	13.4%	10.3%	i	6.7%	/	/	/	/
CCCc1nnc(NC(=O)C(CC)OC(=O)c2cc(C)nc3ccccc23)s1 (stereo not drawn)	?	i	-0.6%	5.2%	i	2.0%	?	1.4%	7.8%	4.6%
CCc1ccc2c(c1)C(=O)CCC2	12.4%	i	0.9%	-4.1%	i	2.5%	/	/	/	/
O=C(Nc1ccc(Br)cc1)c1cccc(C(=O)Nc2ccc(Br)cc2)c1	-11.5%	/	/	-33.2%	/	/	/	/	/	/
CC[C@H](C)[C@@H]1OC(=O)[C@@H](C)[C@@H](CC)NC(=O)[C@H](C)N(C)C(=O)C(C)(C)C(=O)C(C)NC(=O)[C@H](Cc2ccccc2)N(C)C(=O)[C@H](C(C)C)N(C)C(=O)CNC(=O)[C@H](CC(C)C)N(C)C(=O)CNC1=O (stereo partly drawn)	3.55µM*	i	1.3µM*	5.5%	1.16µM*	0.92µM*	7.31µM*	?	5.8µM*	41.7%
O=C(Nc1cccnc1)c1ccc([N+](=O)[O-])s1	10µM*	i	?	11.2µM*	?	?	14.6µM*	23.1µM*	?	?
Nc1cc(Nc2ccccc2)ccn1	-0.6%	i	-0.7%	1.3%	i	-10.2%	/	/	/	/
COc1ccc2sc(N(Cc3cccnc3)C(=O)C3COc4ccccc4O3)nc2c1 (stereo not drawn)	0.0%	i	/	-14.7%	i	/	/	/	/	/
CCN(c1ccccc1)c1ccc2cc(S(=O)(=O)N3CCCC3)ccc2n1	-22.9%	i	/	-16.6%	i	/	/	/	/	/
CN(C(=O)COC(=O)CCc1c[nH]c2ccccc12)c1ccccc1	-14.0%	?	-0.7%	-2.7%	i	2.6%	/	/	/	/
Cc1ccc(Cl)cc1N1CCN(C(=O)c2cccn2-c2nnc(N3CCCC3)s2)CC1	?	i	/	-34.8%	i	/	/	/	/	/

Assay outcomes: PubChem BioAssay, National Center for Advancing Translational Sciences (NCATS)
